Results: PubChem BioAssay (NCI)
Compounds without any hit were thinned out: in the full panel of roughly 83,000, 20% have a hit.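 Percent growth is the endpoint: 0 to 100 indicates growth inhibition (40 means 60% inhibition), 0 means no net growth, and negative values indicate cell death.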 Calls of active or inactive are those of the source. Rule for the calls: active = growth percent below 10; inactive = the rest.

Test system: HL-60(TB) leukemia
Experiment: NCI-60 one-dose screen, 48 h (100 = growth as untreated, 0 = no growth, -100 = all killed)
Conditions: 10 µM unless noted

SMILES | growth
Cc1ccc(SCN2CCN(c3cccc(Cl)c3)CC2)cc1 | 111% (inactive)
CC(=O)C[n+]1ccc(C)cc1Sc1ccccc1C | 109% (inactive)
O=C(N/N=C/c1ccc([N+](=O)[O-])cc1)c1ccc(Br)o1 | 123% (inactive)
CCN(CC)c1ccc2cc(C(Nc3ccc(Cl)cc3)c3nnnn3C(C)(C)C)c(=O)oc2c1 (configuration not stated) | 96% (inactive)
CC(Cc1nnc(SCC(=O)Nc2ccc(I)cc2)n1N)c1ccccc1 (configuration not stated) | 158% (inactive)
NS(=O)(=O)c1ccc(N/C=C/C(=O)c2cc3ccccc3oc2=O)cc1 | 100% (inactive)
O=C1c2cc(Br)ccc2Oc2cc([N+](=O)[O-])ccc2N1c1ccc(I)cc1F | 81.2% (inactive)
CCCCC[C@H]1C/C=C2/C(=O)C(Cl)=C[C@@H]2C/C=C\CCCC(=O)O1 | -9.03% (active)
COc1ccc(-n2ncc3c4nc(OC)c(S(=O)(=O)c5ccccc5)cc4ccc32)cc1 | 107% (inactive)
COc1cccc(/C=C/C(=O)c2cccc(Nc3nc(Nc4ccccc4)nc(Nc4ccccc4)n3)c2)c1 | 94.2% (inactive)
COc1ccc2c(c1)C(C)Cc1c(ncnc1-n1cnc3cc(C)ccc31)N2C (configuration not stated) | -25.8% (active)
O=C1c2ccccc2NC(c2cn(-c3ccccc3)nc2-c2cccs2)N1Cc1ccccc1 (configuration not stated) | -6.57% (active)
C[N+](C)(CCOC(c1ccccc1)c1ccccc1)CC(=O)OCc1ccccc1 | 100% (inactive)
CN(Cc1ccccc1)c1nc(Cl)c(C2CC(c3ccccc3)=NN2c2ccccc2)s1 (configuration not stated) | 100% (inactive)
Cc1nc2ccc(CN(C)c3ccc(C(=O)N[C@@H](CCC(=O)O)C(=O)O)s3)cc2c(=O)[nH]1 | 27.9% (inactive)
CCOc1ccc(-c2nc3ccc(-c4nc5ccc(N6CCN(C)CC6)cc5[nH]4)cc3[nH]2)cc1 | -57.9% (active)
CN(C)c1ccc(/C=C/C(=O)c2ccc(NC(N)=O)cc2)cc1 | 87.3% (inactive)
Cn1c(=O)c(S(=O)(=O)c2ccccc2)cc2ccc3c(cnn3-c3ccc(Cl)cc3)c21 | 90.2% (inactive)
CC1CCCC(C(=O)O)C1C(=O)O (configuration not stated) | 81.8% (inactive)

SMILES | growth
N=c1c2c(-c3ccccc3)c(-c3ccccc3)n(Cc3ccccc3)c2ncn1CCCO | 39% (inactive)
O=C(Nc1ccc(NC(=O)c2cc(=O)[nH]c3ccccc23)cc1)Nc1cccc(C(F)(F)F)c1 | 99.8% (inactive)
CC[C@@H]1OC(=O)[C@H](C)[C@@H](O[C@H]2C[C@@](C)(OC)[C@@H](O)[C@H](C)O2)[C@H](C)[C@@H](O[C@@H]2O[C@H](C)C[C@H](N(C)C)[C@H]2O)[C@](C)(O)C[C@@H](C)[C@@H]2N[C@@H](COCCOC)O[C@H]([C@H]2C)[C@]1(C)O | 94.2% (inactive)
Cn1cc(C=O)c2ccccc21 | 92.8% (inactive)
CCC(=O)OC1CCC2C3CCC(=O)OC3C(C)(CCC(=O)O)CC12C (configuration not stated) | -23.2% (active)
Cc1ccc2c(O)c(O)cc(NC(C)CCCN)c2n1 (configuration not stated) | 28.3% (inactive)
O=S(=O)(O)C(Nc1ccccc1)c1ccccc1 (configuration not stated) | 87.2% (inactive)
CN(C)CCCNc1nn2c(=O)c3ccccc3nc2c2ccccc12 | 26.9% (inactive)
C=C(C)[C@@H]1CC[C@]2(C(=O)OC)CC[C@]3(C)[C@H](CC[C@@H]4[C@@]5(C)CC/C(=N\OCCC(=NCCC#N)NOCCC#N)C(C)(C)[C@@H]5CC[C@]43C)[C@@H]12 | 0.897% [100 µM] (active)
N=C1S/C(=C/c2ccc(-c3ccc4c(c3)C(=O)NC4=O)o2)C(=O)N1c1ccc(Br)cc1 | 50.5% (inactive)
Cc1ccc2nc(/C(C#N)=C(/CCCO)NC(Cc3ccccc3)C(=O)OCc3ccccc3)[nH]c(=O)c2c1 (configuration not stated) | 122% (inactive)
CSc1ncnc2c1ncn2C1CCCO1 (configuration not stated) | 99.9% (inactive)
COc1cc(C(=O)/C=C/c2c(C)n([O-])c3ccc(C)cc3[n+]2=O)cc(OC)c1OC | -42.6% (active)
O=C(CCNC(=O)c1nc(-c2ccccc2)n(-c2ccc(Cl)cc2)n1)NO | 96.8% (inactive)
c1ccc(-c2nc3ccccc3s2)cc1 | 99.5% (inactive)
COCCn1cc(-c2csc(-c3c[nH]c4ccc(F)cc34)n2)c2cccnc21 | 13.9% (inactive)
Cc1ccc(-c2noc(C)n2)cc1 | 100% (inactive)
CN1CCN(CCOc2ccc(-c3cnc4c(-c5ccc(C(F)(F)F)cc5)cnn4c3)cc2)CC1 | -32.5% (active)
